Where “and” joins values, the source holds several entries; their conditions need not be identical. Equal entries are not always repeated. Screen size: about 16,000 compounds; about 5,700 (36%) were called active. Another 24% or so got no clear call; they are omitted. The list shows a part of the results. A number with no mark means an inactive call. The call rests on the fitted dose curve; in most records, active means well fitted curve in the direction sought with a large enough effect; inconclusive means small, poorly fitted or top-dose-only effect, or effect the other way; inactive means no such curve, though single readings can be large or run the other way.
What follows are molecules tested against Cytochrome P450 1A2 (Homo sapiens) (UniProt P05177) (assay: Cytochrome panel assay with activity outcomes). Conditions: recombinant CYP, pro-luciferin dealkylation, luminescence, p450-cyp1a2; series mostly up to 57.1 µM.
On the % scale 0 is the no-effect control and ±100 the full control effect.

Sequence of Cytochrome P450 1A2 (Homo sapiens) (P05177 whole entry, looked up): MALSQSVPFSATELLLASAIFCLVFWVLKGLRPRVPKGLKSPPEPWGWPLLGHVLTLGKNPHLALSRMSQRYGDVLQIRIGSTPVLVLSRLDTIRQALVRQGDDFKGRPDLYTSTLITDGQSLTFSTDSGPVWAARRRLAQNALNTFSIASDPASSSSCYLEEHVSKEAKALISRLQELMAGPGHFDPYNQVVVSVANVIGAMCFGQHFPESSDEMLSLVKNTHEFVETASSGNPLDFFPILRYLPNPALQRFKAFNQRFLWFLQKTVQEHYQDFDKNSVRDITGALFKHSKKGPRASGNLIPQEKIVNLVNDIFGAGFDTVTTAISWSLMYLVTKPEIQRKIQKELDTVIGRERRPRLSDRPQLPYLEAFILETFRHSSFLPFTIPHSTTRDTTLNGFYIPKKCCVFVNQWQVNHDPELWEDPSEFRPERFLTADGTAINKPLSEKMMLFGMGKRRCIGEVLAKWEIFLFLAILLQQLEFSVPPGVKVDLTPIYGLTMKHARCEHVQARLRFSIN

SMILES | activity, negative = inhibition | AC50
COC(=O)c1cc2c(cn1)[nH]c1ccccc12 |  | 0.631 µM (active)
O=C(O)CNC(=O)[C@@H](CS)Cc1ccccc1 | -4.85% [at 25.6 µM] | 
O=C1CCCN1CC#CCN1CCCC1 |  | inactive
OC1(c2ccc(F)cc2)CCNC1 (stereo not given) |  | inactive
C[C@]12CCC3c4ccc(OCC(=O)O)cc4CCC3C1CCC2=O (stereo not given in full) | 0.71% [at 2.29 µM] | 
CC(=O)OCC1=C(C(=O)O)N2C(=O)[C@@H](N)[C@@H]2SC1 | -3.51% [at 25.6 µM] | 
O=C(O)CC[N+](=O)[O-] |  | inactive
O=NN(Cc1ccc(Cl)cc1)[C@@H](C(=O)O)c1ccccc1 |  | 5.01 µM (active)
CCOC(=O)N(c1ccccc1)P1(=S)OCCO1 |  | 20 µM (active)
CCCN(CCC)C1Cc2cc(OC)c(OC)cc2C1 |  | inactive
C=C(C)[C@H]1CC[C@]2(C(=O)O)CC[C@]3(C)[C@@H](CC[C@H]4[C@@]5(C)CC[C@@H](O)C(C)(C)[C@@H]5CC[C@@]43C)[C@H]12 | 10.2% [at 25.6 µM] | 
c1ccc(N2CC[C@@]3(CCCNC3)C2)nc1 |  | inactive
CCN(CC)CCn1ncc2c(N)ncnc21 | -6.04% [at 11.4 µM] | 
COc1cc2c3cc1Oc1c(O)c(OC)cc4c1[C@@H](Cc1ccc(cc1)Oc1cc(ccc1O)C[C@H]3N(C)CC2)N(C)CC4 | -8.21% [at 11.4 µM] | 
N=C(N)SCc1ccc(Cl)c2ccccc12 (tested in a mixture with another compound) |  | 251 nM (active) and 158 nM (active)
C[C@@]12CC[C@H]3[C@@H](CC=C4C[C@H](OS(=O)(=O)O)CC[C@]43C)[C@H]1CCC2=O |  | inactive
CC[C@]1(OC(=O)CN)C(=O)OCc2c1cc1n(c2=O)Cc2cc3ccccc3nc2-1 | -17.6% [at 2.29 µM] | 
O=c1[nH]oc2c1CCNC2 |  | inactive
Nc1nc(N)c(Cn2ccnc2)c(=O)[nH]1 | -19.7% [at 11.4 µM] | 
O=C(O)[C@@H](Br)[C@H](Br)C(=O)O | 5.86% [at 11.4 µM] | 

Source: PubChem BioAssay AID1851 (National Center for Advancing Translational Sciences (NCATS), 2009)
